Hit rate of the full screen: of about 65,000 compounds, about 2,100 (3.2%) showed an effect of 50% or more. The median lay at about -52%. The list comes from a sample in which strong results are over-represented; it also holds similar structures and randomly drawn compounds.
test system: Plasmodium falciparum; assay: Screen against P. falciparum Asexual Blood Stage (ABS), at 5uM; type: functional, Dd2; details: tested at 5 uM

Compound	INHIBITION [%]
CCn1ccnc1CN1CCCC(CO)(Cc2cccc(Cl)c2)C1 (stereo not given)	76.8
Cc1noc(C)c1CN1CCO[C@H]2CN(CC3CC3)C[C@H]21	26.3
CC(=O)N1CCC(CCNC(C)Cc2ccc(F)cc2)CC1 (stereo not given)	-0.762
O=C(NCC1CC1)[C@@H]1C[C@@H]2OCCN[C@@H]2C1	-55.3
O=C(NCc1cccnc1)[C@H]1CN2CCC1C[C@@H]2Cn1cc(CO)nn1 (stereo not given in full)	-46.1
Cc1cc(NC(=O)NC2CCN(C(C)C)CC2)c2ncccc2c1	79.7
O=C(NCc1ccccn1)[C@H]1COC[C@H]2CN(C3CCCC3)C[C@H]21	-109
O=C1N(Cc2ccc(F)c(F)c2)CCCC1(O)CNCC1CCCCC1 (stereo not given)	74.1
Cc1n[nH]c(C)c1CC(=O)N1CCN(C)C2(CCNC(=O)CC2)C1 (stereo not given)	-115
CC(C)NC1CC2(CCNCC2)c2cc(F)ccc21 (stereo not given)	11.4
CCc1ccc(CN(CCN(C)C)Cc2ccc(C)s2)nc1	91.9
c1cnc(N2CCC3(CC2)CN(CC2CC2)c2ccccc23)nc1	86.3
Cc1nc(C2(NCc3cc(C#N)ccc3F)CCCCC2)no1	-10.8
CN1C(=O)C2(CCN(CCO)C2)c2ccccc21 (stereo not given)	-143
CN1C(=O)CC2(CCNCC2)c2ccccc21	2.59
COc1ccc(CCNCc2ccco2)cc1OC	5.79
O=C(C1CCCCC1)N1CCC2(CC1)OCCO2	-149
Cc1ccc(CN(CCN(C)C)C(=O)Cc2cn3ccccc3n2)o1	-67.1
Cc1noc(C)c1CN1CC[C@H]2[C@H]1CCN2CC1CCOCC1	-92
COc1cccc([C@@H]2CCN(Cc3ccc4ccccc4n3)C[C@H]2O)c1	-17.2
CC(=O)N1CCC2(CCN(CC(C)C)C2)C1 (stereo not given)	-17.7
O=C(Nc1cccnc1)[C@H]1C[C@@H]2CCN(Cc3nccs3)C[C@@H]2O1	-177
O=C1CO[C@@H]2CN(Cc3cccnc3)C[C@H]2N1Cc1ccncc1	-6.5
CC1CCN(CC(=O)N(Cc2ccccc2)Cc2nccs2)C1=O (stereo not given)	-96.3
Cc1cccc(C)c1Nc1noc2c1CN(C(=O)c1cn(C)cn1)CC2	88.3

Compound	INHIBITION [%]
O=C(O)[C@@H]1CN(CC(=O)N2CCCCC2)C[C@H]1c1ccc(F)cc1	-140
COCC(=O)N1C[C@@H]2OCCN(Cc3c(C)noc3C)[C@@H]2C1	-93.2
Cc1csc([C@H]2C[C@H]3CN(Cc4cc(C)on4)CC[C@@H]3O2)n1	-109
O=S(=O)(C1CC1)N1CCC2(CC1)CN(Cc1ccccn1)CCO2	-110
COCC(=O)N1CCC2(CCN(Cc3cccnc3)C2)CC1	-7.11
O=C(C1CC1)N1CCC2(CC1)CNCCO2	-34.5
FC1(F)CCNCC12CCN(c1cccnc1)C2 (stereo not given)	66.6
CCC(NCc1ccccc1Cl)c1ccccc1OCC(=O)NC (stereo not given)	74.7
O=C(CC1CC1)N[C@@H]1CN(Cc2ccccn2)C[C@@H]2CCCO[C@@H]21	-65.3
Cc1cnc(C(=O)N2C[C@H]3CN(Cc4cccnc4)C[C@H]3C2)cn1	-8.02
Cc1ccc(N2CCO[C@H]3CN(Cc4cccs4)C[C@H]32)nn1	-11.3
FC1(F)CCN(Cc2cccnc2)CC12CCN(c1ccccc1)C2 (stereo not given)	85.3
c1ccc(COC[C@@]23CCC[C@@H]2CN(Cc2ccccn2)C3)nc1	-56.9
CCN(CC)S(=O)(=O)N1C[C@@H](c2ccccc2)[C@H]2[C@H]1CCCCCN2C	71.7
CC(NCC1CCN(CCO)CC1)c1ccc(OC(F)(F)F)cc1 (stereo not given)	93.8
Cc1c(C2SCC(=O)Nc3c2c(O)nn3C2CCCCC2)cnn1C (stereo not given)	-53.5
O=C(Cc1ccc(F)c(Br)c1)N1CCN(CCO)CC1	-1.34
c1cncc(-c2ccc3c(c2)CCC32CCN(Cc3ccco3)CC2)c1	73.9
O=C([C@H]1C[C@H]2OCC[C@H]2N(Cc2ccccn2)C1)N1CCCCO1	-88.5
Cc1ccc(-c2cn3c(n2)CO[C@@H](CNCc2nccn2C)C3)cc1	87.4
COc1ccc(CNC(C)Cn2cccn2)cc1F (stereo not given)	-60.6
COCCN1C[C@@H]2[C@@H](OC)CCN(C(=O)Cc3ccsc3)[C@@H]2C1	19.2
CC(C)c1nccc([C@@H]2C[C@@H]3CCN(Cc4ccco4)C[C@H]3O2)n1	-12.5
Cc1nccc([C@H]2C[C@@H]3CCN(Cc4ccco4)C[C@H]3O2)n1	-9.96
CN(C)C(=O)CN1CCCC12CCCN(c1ncc(F)cn1)C2 (stereo not given)	-30.5
